Mtb BioA inh: BioA (M. tuberculosis) enzyme inhibition. purified M. tuberculosis BioA enzyme, plate reader. inhibition, % at 9.99 µM. actives 0.096% (n = 360,000); in the data active = inhibition above about 40%
FadD28 FP inh: M. tuberculosis FadD28 bisubstrate binding inhibition. FadD28 bisubstrate probe binding, fluorescence polarization. inhibition, % at 12.5 µM. actives 0.22% (n = 360,000). AID 588549; in the data active = inhibition above about 8.5%, passing the limit was not always enough
FBA Mtb inh: inhibitors of M. tuberculosis fructose-bisphosphate aldolase; inhibition, % at 1 µM; purified M. tuberculosis FBA, fluorescence read-out; actives 2.3% (n = 360,000); in the data active = inhibition above about 27%;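 also: 0% = vehicle and 100% = reference inhibitor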
Target sequence (P9WQA3 whole entry, looked up): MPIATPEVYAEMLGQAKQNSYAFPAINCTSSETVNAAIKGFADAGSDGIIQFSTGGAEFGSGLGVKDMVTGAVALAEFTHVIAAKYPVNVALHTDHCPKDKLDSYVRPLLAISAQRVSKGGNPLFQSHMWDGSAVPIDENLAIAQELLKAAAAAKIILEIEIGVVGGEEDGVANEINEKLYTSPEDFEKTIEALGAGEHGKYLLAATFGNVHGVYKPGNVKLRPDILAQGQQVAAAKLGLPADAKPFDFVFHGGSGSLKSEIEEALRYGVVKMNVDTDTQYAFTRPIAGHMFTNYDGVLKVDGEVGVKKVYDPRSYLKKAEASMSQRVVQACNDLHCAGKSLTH
SARS 3CLpro inh-1: SARS-CoV 3CLpro protease inhibition; actives 0.14% (n = 290,000); P0C6X7; recombinant SARS-CoV 3CLpro, quenched FRET peptide cleavage; inhibition, % at 6 µM; AID 1706; in the data active = inhibition above about 12%
GDH-TPI counter: GDH-TPI coupled enzyme inhibition counter-screen; GDH-TPI coupled enzyme counterscreen, NADH absorbance; inhibition, % at 4.8 µM; actives 1.2% (n = 360,000); in the data active = inhibition above about 30%;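 also: 0% = DMSO wells and 100% = wells lacking the enzyme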
SARS 3CLpro inh-2: SARS 3CLpro inhibition, confirmation assay; inhibition, % at 6 µM; QFRET protease activity assay; shares compounds with SARS 3CLpro inh-1; actives 36% (n = 380); in the data active = inhibition above about 13%
Starred values were filed as active, the others as inactive; . = not tested or not shown; + = active, no number. A selection: hits, their analogues and other compounds. The true share with any hit is near 3.1%.

SMILES | Mtb BioA inh | FadD28 FP inh | FBA Mtb inh | SARS 3CLpro inh-1 | GDH-TPI counter | SARS 3CLpro inh-2
CCCNC(=O)Nc1ccc2c(c1)OC[C@H](C)N(C(=O)C1CC1)C[C@@H](C)[C@H](OC)CN(C)C2=O | 3.4 | . | . | . | . | .
C[C@@H]1CCCCO[C@H](CN(C)C(=O)NC2CCCCC2)[C@H](C)CN([C@@H](C)CO)C(=O)c2cc(NC(=O)CCCN(C)C)ccc2O1 | 5.1 | . | . | . | . | .
C[C@@H]1CN([C@@H](C)CO)C(=O)c2cc(NC(=O)C3CC3)ccc2O[C@H]1CN(C)Cc1ccc(-c2ccccc2)cc1 | -3.0 | . | . | . | . | .
CSc1ccccc1OCc1cc(C(=O)N(C)Cc2cnccn2)no1 | -0.1 | -3.4 | 3.6 | 14.2* | 1.4 | 1.1
O=C(Cc1ccccc1)NNC(=O)Nc1ccc(Cl)c(Cl)c1 | . | -1.1 | 1.6 | 6.4 | -5.2 | .
COC(=O)c1ccc(NC(=O)c2ccc(NC(=O)c3ccco3)cc2)cc1 | -2.2 | -4.6 | -2.6 | 13.4* | -0.7 | -1.2
Cn1cnc2cc(OC(=O)c3ccccc3)ccc21 | -1.0 | -0.6 | -1.7 | 14.8* | 5.7 | 10.3
C[C@@H](NC(=O)C[C@H]1C=C[C@H](NC(=O)C2CC2)[C@@H](CO)O1)c1ccccc1 | -3.5 | . | . | . | . | .
Cc1ccc(C(=O)Oc2ccc3c(c2)ncn3C)cc1 | 0.6 | -4.7 | -3.1 | 21.8* | -6.7 | 31.3*
C[C@@H]1CN([C@H](C)CO)C(=O)c2cc(C3=CCCC3)cnc2O[C@@H]1CN(C)Cc1cccc(F)c1 | -0.7 | . | . | . | . | .
O=C(/C=C/c1ccc(Cl)c([N+](=O)[O-])c1)NCc1cccnc1 | 1.6 | -2.6 | 0.6 | 17.9* | -2.2 | 18.5*
O=C(Cn1nnc2ccccc21)c1ccc(Br)cc1 | -3.3 | 0.4 | 9.6 | 57.2* | -3.8 | 54.7*
Cc1ccc2[nH]c3c(c2c1)CN(C(=O)CN1c2ccc(F)cc2CCC1C)CC3 (stereo not given) | -1.3 | -3.2 | -0.9 | 44.2* | 7.7 | 28.0*
COc1ccc(NS(=O)(=O)c2ccc3oc(Nc4ccc5c(c4)OCCO5)nc3c2)cc1 | -0.1 | 6.5 | 0.1 | 13.3* | 9.4 | 5.5
C=CCn1c(NC(=O)c2ccc(Br)o2)c(C(=O)OCC)sc1=S | -1.3 | 0.6 | 7.0 | 3.6 | 20.4 | .
COc1ccc(S(=O)(=O)N(C)C[C@H]2Oc3ccc(NS(=O)(=O)c4cccs4)cc3C(=O)N([C@@H](C)CO)C[C@@H]2C)cc1 | 0.7 | . | . | . | . | .
CO[C@H]1CN(C)C(=O)c2cc(NC(=O)Nc3ccccc3Cl)ccc2OC[C@H](C)NC[C@H]1C | 1.3 | . | . | . | . | .
O=C(/C=C/c1cccs1)Nc1scc(-c2ccccc2)c1C(=O)O | . | 6.7 | -2.2 | 23.4* | 20.7 | 60.6*
O=C(CN1C(=O)c2ccccc2C1=O)Oc1ccc(F)cc1 | . | . | . | 12.5* | . | 9.9
COc1ccc(C(C(=O)NCC2CCCO2)N(C(=O)Cn2nnc3ccccc32)c2ccc(NC(C)=O)cc2)c(OC)c1 (stereo not given) | 0.7 | -2.5 | -0.2 | 17.6* | -6.8 | 10.9
Cc1ccc(S(=O)(=O)N(C)C[C@@H]2OCCCC[C@H](C)Oc3ccc(NC(=O)Nc4c(C)noc4C)cc3C(=O)N([C@H](C)CO)C[C@@H]2C)cc1 | -0.2 | . | . | . | . | .
Cc1noc(C)c1NC(=O)Nc1cccc2c1O[C@H](CN(C)S(=O)(=O)c1ccc(F)cc1)[C@H](C)CN([C@H](C)CO)C2=O | 0.2 | . | . | . | . | .
COC(=O)C[C@@H]1CC[C@@H]2[C@H](COc3ccc(NC(=O)NCc4ccccc4)cc3C(=O)N2C)O1 | -1.0 | . | . | . | . | .
CC(C)CN(CCC(=O)O)CC(C)C | -2.4 | -0.8 | 2.7 | 14.2* | 6.2 | -6.4
CCc1ccc(-n2c(O)c(/C=N/N3CCCCC3c3cccnc3)c(=O)[nH]c2=O)cc1 (stereo not given) | . | -0.8 | -3.7 | 0.6 | 5.9 | .
SMILES | Mtb BioA inh | FadD28 FP inh | FBA Mtb inh | SARS 3CLpro inh-1 | GDH-TPI counter | SARS 3CLpro inh-2
CCOc1ccc(/C=C/C(=O)N(CC)CC(=O)Nc2ccc3c(c2)OCCO3)cc1OC | -0.3 | -3.9 | 5.5 | . | 7.2 | .
COc1cccc(C(C(=O)NCC2CCCO2)N(C(=O)Cn2nnc3ccccc32)c2ccc(NC(C)=O)cc2)c1OC (stereo not given) | . | 1.3 | -0.2 | 15.3* | 3.0 | 9.1
CC1=Nc2cccc3cccc(c23)N1C | . | -2.1 | 0.8 | 12.7* | 14.3 | -5.1
CC(C)c1ccc(N(C(=O)c2csnn2)C(C(=O)NC2CCCC2)c2cccnc2)cc1 (stereo not given) | -0.3 | -2.6 | -1.6 | 15.4* | 0.0 | 20.1*
CCCC(=O)Oc1ccc2c(C)cc(=O)oc2c1 | . | -3.1 | + | 17.3* | 4.7 | 24.1*
COc1ccc(CN(C)C[C@H]2OCCCC[C@H](C)Oc3ccc(NC(=O)C4CCCCC4)cc3C(=O)N([C@@H](C)CO)C[C@H]2C)cc1 | -3.7 | . | . | . | . | .
COc1ccc(S(=O)(=O)N[C@H]2CC[C@H](CCn3cc(-c4cccc(F)c4)nn3)O[C@H]2CO)cc1 | 2.1 | . | . | . | . | .

Screening results from PubChem.
